# Only some compounds are listed: those with a hit (about 8.3% of all), similar ones and a draw of the others.
# Gal4-VP16 FLuc: counter-screen for ROR gamma inhibitors: Gal4-VP16 reporter; Drosophila S2 Gal4-VP16 UAS-luciferase, luminescence, 20 h; Potency, µM (doses to about 53.6 µM), inactives show at the top dose activity, negative = inhibition, actives largely listed as inhibitors; actives 3.5% (n = 310,000);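 further: Gal4-VP16 expression switched on by copper sulfate through the metallothionein promoter; potency means the concentration at half of the fitted maximal effect; on the % scale 0 is the no-effect control and ±100 the full control effect; nearly all actives have a fitted effect of over 50% in size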
# SW480 rereplic: inducers of DNA re-replication in SW480 colon cancer cells | SW480 DNA re-replication, Hoechst DNA content imaging, 48 h | Potency, µM (top dose mostly 46.1 µM), inactives show at the highest dose re-replication activation, actives largely listed as activators | actives 1.8% (n = 340,000); further: potency means the concentration at half of the fitted maximal effect; % of control where 0% means no effect; nearly all actives have a fitted effect of over 55% in size
#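 Cells (250 per well) received 23 nL compound or DMSO by pin tool and were kept 48 hr at 37 C, 5% CO2. Nuclei were then stained with Hoechst for 40 min and scanned for DNA content.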
# Chronic BCR inh: chronic active BCR signaling inhibition. ABC-DLBCL IkBa-CBG/CBR reporter, luminescence ratio, 4 h. Potency, µM (doses to about 46.1 µM), inactives show at the highest dose activity change, negative = inhibition, actives largely listed as inhibitors. actives 0.05% (n = 340,000). AID 493014; active means well fitted inhibition curve with a large enough effect in the signal ratio, with a control signal flat, not every such curve was filed as active; inconclusive means small, poorly fitted or top-dose-only effect, or effect the other way, or a change in a side signal; the % refers to the signal ratio;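 further: potency means the concentration at half of the fitted maximal effect; plate controls were basal doxycycline-induced cells for no effect and cells given 10 µM MG132 for full effect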
#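 Doxycycline induced both beetle luciferases in TMD8 lymphoma cells; IKK-driven degradation limits the IkappaBalpha-fused green signal, while red luminescence normalises for cell number and nonspecific effects. Compounds tested up to 46 uM, 4 hrs.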
# MCF10A rereplic: DNA re-replication induction in MCF 10a cells; MCF 10A DNA re-replication, Hoechst nuclear intensity, 48 h; Potency, µM (series often up to 46.1 µM), for the others: at the highest dose activity, positive = re-replication, usual class: activators; actives 2.9% (n = 350,000); AID 624296; further: potency means the concentration at half of the fitted maximal effect; % of control where 0% means no effect; nearly all actives have a fitted effect of over 50% in size
# Giardia killer: Giardia lamblia killing | activity change, % at 7.66 µM, hits read low | actives 0.15% (n = 340,000) | Giardia lamblia trophozoite viability; in the data active means activity change below about -80%; inconclusive means between about -30% and that limit;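 further: parasites exposed to compound for two days anaerobically before the ATP read; on the % scale 0 is the no-effect control and ±100 the full control effect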
#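 Viability, read as ATP luminescence: trophozoites at 100 cells/well, compound added, 48 hrs anaerobic at 37 deg C, then 15-30 min room-temperature development before reading.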
# RORg inh: inhibitors of mouse ROR gamma transcriptional activity | Drosophila S2 Gal4-RORgamma UAS-luciferase reporter, 20 h | P51450 | actives 5.4% (n = 310,000) | Potency, µM (series often up to 53.6 µM), inactives show at the highest dose activity change, negative = inhibition, actives largely listed as inhibitors; further: potency means the concentration at half of the fitted maximal effect; on the % scale 0 is the no-effect control and ±100 the full control effect; nearly all actives have a fitted effect of over 60% in size
# Target sequence (P51450 whole entry, looked up, the tested form may be a part): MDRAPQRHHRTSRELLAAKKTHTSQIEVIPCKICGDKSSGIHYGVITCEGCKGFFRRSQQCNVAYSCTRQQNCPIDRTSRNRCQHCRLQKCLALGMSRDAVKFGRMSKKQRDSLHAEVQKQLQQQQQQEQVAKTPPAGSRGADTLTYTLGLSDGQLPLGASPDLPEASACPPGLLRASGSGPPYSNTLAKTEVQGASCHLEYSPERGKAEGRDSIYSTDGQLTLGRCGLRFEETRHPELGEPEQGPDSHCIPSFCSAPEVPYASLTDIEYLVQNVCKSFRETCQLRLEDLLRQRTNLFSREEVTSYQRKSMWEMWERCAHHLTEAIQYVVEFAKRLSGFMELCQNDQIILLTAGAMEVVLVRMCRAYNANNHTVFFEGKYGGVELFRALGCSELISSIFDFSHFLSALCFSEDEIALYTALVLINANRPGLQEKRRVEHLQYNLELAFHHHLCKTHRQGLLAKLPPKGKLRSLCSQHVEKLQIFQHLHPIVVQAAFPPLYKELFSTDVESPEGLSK
#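 Using a luciferase readout, inhibitors were identified by reduced reporter activity in Drosophila cells coexpressing a copper-inducible Gal4–ROR gamma fusion and UAS-driven Photinus luciferase, incubated 20 hr after 700 uM copper sulfate.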
# * = called active by the depositor; u = inconclusive; x = no result given; [ ] = dose if it differs, or a comment. Unless noted, the call rests on the fitted dose curve; in most records, active means well fitted curve in the direction sought with a large enough effect; inconclusive means small, poorly fitted or top-dose-only effect, or another doubt; inactive means no such curve, though single readings can be large; an effect the other way counts as inactive or inconclusive.
SMILES,Gal4-VP16 FLuc,SW480 rereplic,Chronic BCR inh,MCF10A rereplic,Giardia killer,RORg inh
CN(C)C(=S)N=Nc1[nH]c2ccccc2c1O,5.62µM*,u,u,u,u,0.891µM*
Cc1ccc(C)c(NC(=S)NNC(=O)c2csc3c2CCC(C)C3)c1 (centres undefined),-24.0%,-0.3%,0.0%,-5.6%,5.9,5.01µM*
C/C=C/Cn1c(N2CCCCCC2)nc2c1c(=O)[nH]c(=O)n2C,-4.9%,-1.3%,-0.6%,8.2%,24.5,1.2%[10 µM]
CC(/C=N/n1c(C2CCCCC2)n[nH]c1=S)=C\c1ccccc1,10µM*,u,u,20.6µM*,2.6,3.55µM*
Cc1cccc(-c2noc(CNS(=O)(=O)c3ccccc3)n2)c1,0.2%,-8.8%,0.6%,6.2%,10.8,32.4%
CCOc1ccc(C(=O)CC(Sc2ccc(C)cc2)C(=O)O)cc1 (centres undefined),u,u,u,u,4.4,4.47µM*
CCC(Cc1ccccc1)n1c(=S)[nH]c2ccccc2c1=O (centres undefined),u,1.7%,28.1%,u,14.9,3.55µM*
COC(=O)c1ccc(Sc2nnnn2-c2ccccc2)c([N+](=O)[O-])c1,u,10.3µM*,u,u,-7.3,12.6µM*
CN(CCO)c1ccc(-c2n[nH]c(=O)c3ccccc23)cc1[N+](=O)[O-],-1.6%,-59.4%,u,0.8%,-16.4,-6.9%
O=C(NC(=S)Nc1ccccc1N1CCCC1)c1cccs1,15.8µM*,-6.6%,19.6%,8.1%,19.0,4.47µM*
COc1ccc(N(CC(=O)NC2CCCC2)C(=O)c2ccc(C)s2)c(OC)c1,3.1%,-0.8%,u,8.5%,-0.4,-28.6%
Cc1sc2nc(SCCN(C)C)n(-c3ccccc3)c(=O)c2c1-c1ccc(F)cc1,1.4%,18.4µM*,0.2%,u,-0.4,-26.6%
O=C(NCc1ccc(F)cc1)C1CCCN(c2nc3ccsc3c(=O)s2)C1 (centres undefined),-0.2%,u,-1.3%,11.6µM*,14.5,-18.5%
Cc1cccc(OCCSc2nc(N)cc(N)n2)c1,-16.6%,16.4µM*,10.0%,u,-22.2,u
CC(Oc1ccc(Br)cc1)c1nc2c3ccccc3nc(=S)n2[nH]1 (centres undefined),1.26µM*,17.1%,u,u,5.7,0.282µM*
CSCCC(NS(=O)(=O)c1ccccc1F)C(=O)Nc1cccc(C)n1 (centres undefined),-7.2%,15.1%,2.7%,8.5%,2.7,15.6%
CC(C)S(=O)(=O)c1csc(C(=O)NN)c1Cl,-17.6%,-20.2%,-13.0%,-1.9%,-9.4,10µM*
CCOC(=O)C1=C(C)N=c2s/c(=C/c3ccc(OCC(=O)O)cc3)c(=O)n2C1c1cc(OC)c(OC)c(OC)c1 (centres undefined),6.4%,-11.8%,0.4%,1.9%,9.8,8.5%[1.91 µM]
COc1ccc(C(=O)NC(=S)Nc2cccc(NC(=O)c3ccco3)c2)cc1[N+](=O)[O-],u,2.0%,-13.3%,3.3%,11.4,10µM*
O=C(CC1(O)C(=O)Nc2ccccc21)c1cccc(-n2cccc2)c1 (centres undefined),-13.1%,u,-0.2%,1.46µM*,0.0,23.4%
Cc1ccc(S(=O)(=O)CCC(=O)OCC(=O)NCCc2ccc(F)cc2)cc1,x,-2.5%,-2.5%,-0.5%,-20.7,x
CCCn1c(N)c(N(CCOC)C(=O)c2ccc(Cl)c([N+](=O)[O-])c2)c(=O)[nH]c1=O,-4.1%,-3.2%,-0.3%,u,-8.6,-17.5%
Cc1cc(C(=O)Nc2c(C)nn(Cc3ccc(Cl)cc3)c2C)no1,-0.7%[10 µM],-22.7%,-27.3%,-0.3%,-1.5,38.1%
COCCNC(=O)/C(C#N)=C/c1c(N2CCN(C)CC2)nc2c(C)cccn2c1=O,-1.7%,20.6µM*,6.9%,-6.1%,16.4,-21.4%
O=C(CNC(=S)NC(=O)c1ccccc1Br)c1ccccc1,-5.2%,2.7%,u,-5.3%,-7.8,19.7%
SMILES,Gal4-VP16 FLuc,SW480 rereplic,Chronic BCR inh,MCF10A rereplic,Giardia killer,RORg inh
O=c1oc2ccccc2c(Nc2cccc3ccccc23)c1[N+](=O)[O-],u,-0.7%,u,27.0%,u,u
CC(C)(C)C(=O)Nc1nnc(Cc2ccccc2)s1,1.3%,-10.9%,1.1%,-1.0%,-20.1,12.6µM*
COC(=O)c1cc(NC(=O)c2cccc(C(F)(F)F)c2)c(=O)oc1C/C=N/OCc1cccc(Cl)c1Cl,-4.6%,13.3%,14.9%,18.4µM*,-4.1,15.6%
N/C(=N\NC(=O)c1sccc1OCc1ccc(Cl)cc1Cl)c1ccccn1,5.62µM*,7.2%,-12.9%,u,9.3,2.24µM*
Cc1c(NC(=O)c2cc(-c3ccccc3)nc3ccccc23)c(=O)n(-c2ccccc2)n1C,x,6.9%,u,u,-23.5,x
Cc1cc(=O)n(-c2ccc(C(=O)O)cc2)[nH]1,-12.7%,-3.7%,u,-1.9%,14.2,-13.1%
COc1ccc(C2CC(c3ccc(F)cc3)n3nc(NC(=O)c4ccco4)nc3N2)cc1 (centres undefined),12.6µM*,-0.8%,9.0%,-0.3%,-3.6,7.08µM*
C=CCn1c(SC(F)F)nc2scc(-c3ccco3)c2c1=O,5.01µM*,20.3%,u,2.91µM*,8.8,u
O=C1NC(=S)SC1=Cc1ccccc1Cl,x,9.5%,x,6.51µM*,-1.3,x
COc1ccc(OC)c2sc(N(CCN(C)C)C(=O)/C=C/c3cccs3)nc12,10µM*,u,u,u,-14.9,15.8µM*
O=C(c1ccccc1N(Cc1ccccc1)S(=O)(=O)c1ccccc1)N1CCOCC1,5.5%,3.6%,-3.8%,8.6%,28.0,-33.6%
COC(=O)c1cc2occc2n1Cc1ccc(Cl)cc1,-12.0%,u,5.8%,16.4µM*,-0.1,u
O=C(NNC(=S)Nc1ccc(Cl)cc1Cl)c1ccc(N2CCOCC2)c([N+](=O)[O-])c1,u,-69.4%,-8.6%,28.4%,-4.7,11.2µM*
CCOC(=O)C(=NC(C)C)NNc1cc(Cl)ccc1Cl,-3.3%,-8.8%,0.8%,16.4µM*,4.5,-6.5%
CCCCn1c(N)c(N(CCOC)C(=O)c2ccc(-c3cccc(C(F)(F)F)c3)o2)c(=O)[nH]c1=O,x,-14.9%,-11.9%,2.8%,7.5,x
CCOc1ccc(C2C(C(=O)OC)=CN(C(C)c3ccccc3)C=C2C(=O)OC)cc1 (centres undefined),-12.4%,u,1.4%,16.4µM*,-27.6,1.3%
CCCCn1c(C)cc2c(c1=O)[C@H]1O[C@](CCCCN3C(=O)c4ccccc4C3=O)(Cc3ccccc31)O2,-5.2%[10 µM],x,u,x,x,4.1%[10 µM]
CN1CCN(c2ccccc2NC(=O)c2cccs2)CC1,-2.0%,-5.0%,u,2.6%,5.8,-19.2%
COc1c2ccoc2nc2c(OC)c(OC[C@H](O)C(C)(C)O)ccc12,5.1%[17 µM],x,x,x,x,-5.7%[16.9 µM]
Cc1cnc(NC(=O)C2COc3ccccc3O2)s1 (centres undefined),8.91µM*,4.0%[9.22 µM],u,14.4%,-4.1,7.08µM*

# Screening data as filed in PubChem BioAssay.
